Results filed as inconclusive are left out. The source made the active and inactive calls. Unless noted, the call rests on the fitted dose curve; in most records, active means well fitted curve in the direction sought with a large enough effect in the repeat runs; inconclusive means weak or mixed curves; inactive means no such curve, though single readings can be large; an effect the other way counts as inactive or inconclusive.
How the values were obtained:
[1] = A CellTox Green Cytotoxicity Assay to monitor cytotoxicity in HEK293 cells - 32 hour (AID 1224881); further: nearly all actives have a fitted effect of over 40% in size
How it was run: (§1)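 Seeding of HEK293 cells together with cytotoxicity dye preceded a 5 h incubation at 37 C/5% CO2. Test compounds in DMSO were then added and fluorescence monitored across 40 h.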

[2] = A CellTox Green Cytotoxicity Assay to monitor cytotoxicity in HepG2 cells - 0 hour (AID 1224882); further: nearly all actives have a fitted effect of over 35% in size
How it was run: (§2)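 Nonlytic assay: viable cells exclude the dye, so fluorescence scales with cell death. HepG2 at 600 cells/well, compounds added after 5 h, signal read across 40 h.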

[3] = A CellTox Green Cytotoxicity Assay to monitor cytotoxicity in HEK293 cells - 8 hour (AID 1224884); further: nearly all actives have a fitted effect of over 35% in size
How it was run: as §1

[4] = qHTS RealTime-Glo MT Cell Viability Assay in HepG2 cells - 16 hour (AID 1224885); further: nearly all actives have a fitted effect of over 50% in size
How it was run: (§3)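 qHTS, HepG2, 600 cells/well, RealTime-Glo (NanoLuc + prosubstrate) added with cells; 5 h preincubation; DMSO compound addition; 37 C; luminescence at 0/8/16/24/32/40 h.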

[5] = qHTS RealTime-Glo MT Cell Viability Assay in HEK293 cells - 24 hour (AID 1224886); further: top concentration of the series differs between compounds; nearly all actives have a fitted effect of over 50% in size
How it was run: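 Assay medium contained NanoLuc luciferase plus cell-permeant prosubstrate, added with HEK293 cells at 600 cells/well. After 5 h at 37 C/5% CO2 compounds were added; plates stayed at 37 C for 40 h with serial luminescence reads.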

[6] = qHTS RealTime-Glo MT Cell Viability Assay in HEK293 cells - 8 hour (AID 1224887); further: top concentration of the series differs between compounds; nearly all actives have a fitted effect of over 50% in size
How it was run: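 Tox21 screen in HEK293 using RealTime-Glo MT chemistry, with cells and reagent co-dispensed. Luminescence proportional to viable cell number was captured at intervals during 40 h compound exposure at 37 C.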

[7] = A CellTox Green Cytotoxicity Assay to monitor cytotoxicity in HEK293 cells - 16 hour (AID 1224888); further: nearly all actives have a fitted effect of over 35% in size
How it was run: as §1

[8] = qHTS RealTime-Glo MT Cell Viability Assay in HepG2 cells - 0 hour (AID 1224889); further: nearly all actives have a fitted effect of over 50% in size
How it was run: as §3

[9] = A CellTox Green Cytotoxicity Assay to monitor cytotoxicity in HepG2 cells - 8 hour (AID 1224890); further: nearly all actives have a fitted effect of over 45% in size
How it was run: as §2

[10] = qHTS assay to identify small molecule antagonists of the estrogen receptor alpha (ER-alpha) signaling pathway using the BG1 cell line in the presence of 0.1 nM 17-beta-estradiol - cell viability counter screen (AID 1259241); further: nearly all actives have a fitted effect of over 40% in size
How it was run: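 Following 5 days in phenol red-free medium with charcoal-stripped serum, VM7Luc4E2 cells received test compounds alongside 0.1 nM 17beta-estradiol (final) at 37C for 22 hr. Live cells were then quantified via protease-substrate fluorescence.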

[11] = qHTS assay to identify small molecule antagonists of the androgen receptor (AR) signaling pathway using the MDA cell line in the presence of 0.5 nM R1881 - cell viability counter screen (AID 1259242); further: nearly all actives have a fitted effect of over 45% in size
How it was run: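 R1881 at 0.5 nM final stimulated MDA-kb2 cells during 16 hr compound treatment at 37C. Cytotoxicity read: CellTiter-Fluor fluorescence after 30 min.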

[12] = qHTS assay to identify small molecule phospholipidosis (PLD) inducers (AID 1259344; active means well fitted curve in the direction sought with a large enough effect; an effect the other way counts as inactive or inconclusive)
How it was run: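 HepG2 cells grown on collagen I take up LipidTOX Red while exposed to compound for 24 h; after fixation they are imaged at 20x and pit metrics are extracted.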

[13] = qHTS assay to identify small molecule HDAC inhibitors (AID 1259364);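 further: wild-type HCT-116 cells with endogenous class I/II HDAC activity; top concentration of the series differs between compounds; nearly all actives have a fitted effect of over 45% in size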
How it was run: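 Relative class I and II HDAC activity is taken from the luminogenic signal in HCT-116 cells, with compound exposure 2 hr and reagent development 30 min at room temperature.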

[14] = qHTS assay to identify small molecule HDAC inhibitors - cell viability counter screen (AID 1259365)
How it was run: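 HCT-116 wild-type, overnight attachment; 2hr drug exposure, 37C; CellTiter-Glo luminescent ATP readout after 30min RT.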

[15] = qHTS assay to identify small molecule agonists of the sonic hedgehog signaling (Shh) pathway - cell viability counter screen (AID 1259366); further: nearly all actives have a fitted effect of over 50% in size
How it was run: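 Compounds in DMSO were pin-transferred onto 3T3 Gli1-Luc cells that had settled 4hr; plates then stood 24hr at 37C and 5% CO2. One hour before the end, CellTiter-Fluor was added and fluorescence recorded.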

[16] = qHTS assay to identify small molecule antagonists of the sonic hedgehog signaling (Shh) pathway - cell viability counter screen (AID 1259367); further: nearly all actives have a fitted effect of over 55% in size
How it was run: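 After a 4 hr settling period, 3T3 Gli1-Luc cells were treated with DMSO-dissolved chemicals and conditioned medium, kept 24 hr at 37C in 5% CO2, and assayed for viability by CellTiter-Fluor fluorescence following 1 hr reagent incubation.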

[17] = qHTS assay to identify small molecule agonists of the sonic hedgehog signaling (Shh) pathway (AID 1259368; calls by dose curve;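 further: NIH/3T3-derived 3T3Gli1-Luc cells carrying a stable Gli1-driven firefly luciferase reporter; series mostly up to about 92 µM; nearly all actives have a fitted effect of over 15% in size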)
How it was run: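 Mouse fibroblast (NIH/3T3) reporter cells with stably integrated Gli1-Luc were treated 24 hr with compound; firefly luciferase luminescence served as the read-out.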

[18] = A CellTox Green Cytotoxicity Assay to monitor cytotoxicity in HepG2 cells - 32 hour (AID 1224883); further: nearly all actives have a fitted effect of over 50% in size
How it was run: as §2

[19] = biological target: Estrogen receptor (Homo sapiens) (UniProt P03372); experiment: qHTS assay to identify small molecule antagonists of the estrogen receptor alpha (ER-alpha) signaling pathway using the BG1 cell line in the presence of 0.1 nM 17-beta-estradiol (AID 1259244); further: nearly all actives have a fitted effect of over 50% in size
Sequence of Estrogen receptor (Homo sapiens) (P03372 whole entry, looked up): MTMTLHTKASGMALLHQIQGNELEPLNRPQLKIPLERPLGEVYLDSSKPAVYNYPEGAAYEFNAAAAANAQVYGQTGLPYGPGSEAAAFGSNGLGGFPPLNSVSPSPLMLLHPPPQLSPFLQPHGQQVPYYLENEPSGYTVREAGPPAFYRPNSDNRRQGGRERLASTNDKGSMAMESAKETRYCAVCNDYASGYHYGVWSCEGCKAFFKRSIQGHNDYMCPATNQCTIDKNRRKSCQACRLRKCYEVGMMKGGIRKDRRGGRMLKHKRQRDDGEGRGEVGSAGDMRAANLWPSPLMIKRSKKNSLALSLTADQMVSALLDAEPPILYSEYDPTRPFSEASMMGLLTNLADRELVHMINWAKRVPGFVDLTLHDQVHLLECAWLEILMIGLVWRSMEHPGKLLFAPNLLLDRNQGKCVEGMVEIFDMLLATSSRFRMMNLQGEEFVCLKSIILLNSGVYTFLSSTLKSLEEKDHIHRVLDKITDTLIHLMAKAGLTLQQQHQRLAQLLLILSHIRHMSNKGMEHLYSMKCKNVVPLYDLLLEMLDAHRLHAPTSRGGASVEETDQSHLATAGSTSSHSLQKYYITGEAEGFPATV
How it was run: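 VM7Luc4E2; 4xERE-luciferase; 0.1 nM E2 final; 22 h co-incubation, 37C; ONE-Glo luminescence after 30 min at room temperature.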

[20] = biological target: Androgen receptor (Homo sapiens) (UniProt P10275); experiment: qHTS assay to identify small molecule antagonists of the androgen receptor (AR) signaling pathway using the MDA cell line in the presence of 0.5 nM R1881 (AID 1259243); further: nearly all actives have a fitted effect of over 50% in size
Sequence of Androgen receptor (Homo sapiens) (P10275 whole entry, looked up): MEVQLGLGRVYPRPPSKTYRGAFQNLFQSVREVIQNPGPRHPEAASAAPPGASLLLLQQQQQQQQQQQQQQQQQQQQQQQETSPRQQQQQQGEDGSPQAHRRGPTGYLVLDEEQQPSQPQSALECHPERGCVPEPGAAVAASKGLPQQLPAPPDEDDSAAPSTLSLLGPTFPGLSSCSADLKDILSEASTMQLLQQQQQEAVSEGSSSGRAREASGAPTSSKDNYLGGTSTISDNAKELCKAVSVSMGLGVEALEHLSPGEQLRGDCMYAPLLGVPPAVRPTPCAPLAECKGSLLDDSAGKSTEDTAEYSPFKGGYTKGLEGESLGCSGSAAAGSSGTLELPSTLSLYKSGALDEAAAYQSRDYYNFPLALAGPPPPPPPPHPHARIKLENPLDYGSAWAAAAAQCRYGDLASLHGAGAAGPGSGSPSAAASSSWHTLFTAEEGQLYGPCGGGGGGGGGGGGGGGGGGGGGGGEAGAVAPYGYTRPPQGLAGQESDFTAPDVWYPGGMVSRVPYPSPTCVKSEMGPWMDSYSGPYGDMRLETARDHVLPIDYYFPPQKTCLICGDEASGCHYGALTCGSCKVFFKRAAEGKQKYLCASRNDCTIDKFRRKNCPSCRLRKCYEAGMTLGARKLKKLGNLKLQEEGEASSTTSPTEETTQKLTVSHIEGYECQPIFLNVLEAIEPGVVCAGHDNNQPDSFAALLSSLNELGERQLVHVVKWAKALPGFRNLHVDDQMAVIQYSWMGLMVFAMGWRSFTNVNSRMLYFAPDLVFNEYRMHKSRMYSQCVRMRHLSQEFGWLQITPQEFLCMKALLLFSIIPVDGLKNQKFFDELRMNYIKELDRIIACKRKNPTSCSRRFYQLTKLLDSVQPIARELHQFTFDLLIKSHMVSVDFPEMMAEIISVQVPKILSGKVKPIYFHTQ
How it was run: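 We exposed MDA-kb2 cells to compounds under 0.5 nM R1881 stimulation for 16 hr at 37C and quantified MMTV-driven luciferase by luminescence.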

Measured: Potency

O=C1C(c2[nH]c3ccccc3c2O)=Nc2ccccc21
inactive: [1] | [2] | [3] | [4] | [5] | [6] | [7] | [8] | [9] | [10] | [11] | [12] | [13] | [14] | [15] | [16] | [17]

Brc1ccc(Br)c(Br)c1
inactive: [2] | [18] | [3] | [4] | [5] | [6] | [7] | [8] | [9] | [10] | [11] | [19] | [13] | [14] | [15] | [16] | [17]

CCCCCCCCCCCCCCCC(=O)OC(C)C
inactive: [1] | [2] | [3] | [4] | [5] | [6] | [7] | [8] | [9] | [10] | [11] | [12] | [13] | [14] | [15] | [16] | [17]

CCCCC(C=O)CC (centres undefined)
inactive: [1] | [2] | [3] | [4] | [5] | [6] | [7] | [8] | [9] | [10] | [11] | [19] | [13] | [14] | [15] | [16] | [17]

O=C1CCCC1
inactive: [1] | [2] | [3] | [4] | [5] | [6] | [7] | [8] | [9] | [10] | [11] | [19] | [13] | [14] | [15] | [16] | [17]

CCCCCCCO
inactive: [1] | [2] | [3] | [4] | [5] | [6] | [7] | [8] | [9] | [10] | [11] | [19] | [13] | [14] | [15] | [16] | [17]

COC(=O)c1cccnc1
inactive: [1] | [2] | [3] | [5] | [6] | [7] | [8] | [10] | [11] | [20] | [12] | [13] | [14] | [15] | [16] | [17]

O=C(O)/C=C/C(=O)O
inactive: [1] | [2] | [3] | [4] | [5] | [6] | [7] | [8] | [13] | [14] | [15] | [16] | [17]

O=C(OCC1CCC2OC2C1)C1CCC2OC2C1 (centres undefined)
inactive: [1] | [2] | [3] | [4] | [5] | [6] | [7] | [8] | [10] | [11] | [19] | [13] | [14] | [17]

O=[N+]([O-])c1ccc2nc[nH]c2c1
inactive: [1] | [2] | [3] | [5] | [6] | [7] | [8] | [10] | [11] | [19] | [13] | [14] | [15] | [16] | [17]

CN(C)c1ccc(O)c2c1C[C@H]1C[C@H]3[C@H](N(C)C)C(=O)C(C(N)=O)=C(O)[C@@]3(O)C(=O)C1=C2O
inactive: [1] | [2] | [3] | [4] | [5] | [6] | [7] | [8] | [10] | [11] | [19] | [12] | [13] | [14] | [15] | [16] | [17]

c1ccc2c(c1)Cc1ccccc1-2
inactive: [2] | [18] | [3] | [5] | [6] | [7] | [8] | [10] | [11] | [19] | [13] | [14] | [15] | [16] | [17]

OC1C(O)C(O)C(O)C(O)C1O (centres undefined)
inactive: [1] | [2] | [3] | [5] | [6] | [7] | [8] | [10] | [11] | [19] | [12] | [13] | [14] | [15] | [16] | [17]

CC(C)(C)c1cc(Cc2cc(C(C)(C)C)c(O)c(C(C)(C)C)c2)cc(C(C)(C)C)c1O
inactive: [1] | [2] | [3] | [4] | [5] | [6] | [7] | [8] | [10] | [11] | [19] | [13] | [14] | [15] | [16] | [17]

Reference: PubChem BioAssay (Tox21)
